hcDAF-12 act = activates DAF-12 receptor from parasite H. contortus; activation, % at 6.8 µM; HEK293 hcDAF-12 lit1-tk-luc reporter, luminescence; 0% DMSO, 100% Δ7-dafachronic acid; hit rate 1.4% among 370,000;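 active means activation above the mean of all tested compounds plus 3 SD, cut at about 5.5% in these data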;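 further: 100% = response to 3 µM Δ7-dafachronic acid high control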
DAX1 inh-1 = blocks DAX1 repression of SF-1 activated StAR promoter. HEK293T StAR-luciferase reporter, SF-1/DAX-1 repression relief. inhibition, % at 6.8 µM. hit rate 1.1% among 370,000;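 active means inhibition above the mean over all tested compounds plus 3 SD, cut at about 3.6% in these data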;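 further: 0% = DAX-1 cells with DMSO and 100% = cells lacking DAX-1 with DMSO; higher inhibition means more luminescence from relief of DAX-1 repression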
DAX1 inh-2 = inhibitors of human orphan nuclear receptor DAX1 (NR0B1); HEK293 Gal4-DAX1 luciferase reporter, luminescence; inhibition, % at 6.75 µM; hit rate 0.99% among 340,000; AID 504766;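 active means inhibition above the mean over all tested compounds plus 3 SD, cut at about 4.2% in these data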;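 further: 0% = DAX1-transfected cells with DMSO and 100% = empty-vector control cells with DMSO; inhibition shows as a rise in luminescence from relieved DAX1 repression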
Target sequence (P51843 207-470 limits assumed): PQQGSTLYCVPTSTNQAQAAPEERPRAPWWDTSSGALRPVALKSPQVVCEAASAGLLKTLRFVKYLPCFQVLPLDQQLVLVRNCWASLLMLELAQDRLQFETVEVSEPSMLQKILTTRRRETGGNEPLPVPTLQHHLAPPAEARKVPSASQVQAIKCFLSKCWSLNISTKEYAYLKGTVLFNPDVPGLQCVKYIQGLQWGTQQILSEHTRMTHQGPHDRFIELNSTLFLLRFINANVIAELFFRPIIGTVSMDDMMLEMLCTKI
hgDAF12 agonist = activates the H. glycines DAF-12 receptor ligand-binding domain | activation, % at 6.8 µM | hit rate 1.8% among 370,000 | HEK293 GAL4-hgDAF12 UAS-luciferase reporter, agonist luminescence; normalized to butyrate control;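 active means activation above a cutoff set at the mean of all screened compounds plus 3 SD, cut at about 10% in these data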;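 further: 0% = DMSO wells and 100% = sodium butyrate wells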
ssDAF-12 act = activators of S. stercoralis DAF-12 nuclear receptor. HEK293 ssDAF-12/GRIP1 lit1-tk-luc reporter, luminescence; % of 3 µM dafachronic acid response. activation, % at 6.8 µM. hit rate 1% among 370,000. AID 652126;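 active means activation above the mean over all tested compounds plus 3 SD, cut at about 0.9% in these data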;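 further: 0% = DMSO-only wells and 100% = 3 µM delta7-dafachronic acid wells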
LXRb hcDAF ctr = activates human LXR-beta, counter-screen for hcDAF-12 agonists | shares compounds with hcDAF-12 act | HEK293 Gal4-LXR tk-luc reporter, luminescence, 24 h; normalized: DMSO 0%, positive control 100% | activation, % at 6.8 µM | 3,400 tested, under 10 active | AID 743027;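 active means mean percent activation of the reporter above a cutoff set as the average over tested compounds plus their standard deviation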
hcDAF12 conf = hcDAF-12 agonism, confirmation assay | shares compounds with hcDAF-12 act | HEK293 hcDAF-12 lit1-tk-luc reporter, luminescence; % of Δ7-dafachronic acid response | activation, % at 6.8 µM | hit rate 61% among 3,400;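 active means mean activation across triplicate tests above the threshold derived from the earlier primary screen, cut at about 5.5% in these data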;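 further: 0% = DMSO only wells and 100% = 3 µM Δ7-dafachronic acid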
hgDAF12 conf = confirmation of H. glycines DAF-12 agonists | shares compounds with hgDAF12 agonist | HEK293 GAL4-hgDAF12 luciferase reporter, agonist mode; percent of butyrate response | activation, % at 6.8 µM | hit rate 80% among 3,300 | AID 743050;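 active means mean activation over triplicate wells above the hit cutoff derived from the earlier primary screen, cut at about 11% in these data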;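 further: 0% = DMSO low control and 100% = 2 mM sodium butyrate high control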
LXRb DAF12 ctr = LXR-beta agonism as DAF-12 counter-screen; HEK293 Gal4-LXR luciferase reporter, 24 h; shares compounds with hgDAF12 agonist; 3,300 tested, under 10 active; activation, % at 6.8 µM;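 active means mean activation of the triplicate above a set limit carried over from the primary screen, none filed active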
An asterisk follows results filed as active; . = no result shown. Hits are enriched below; roughly 4.1% of the tested compounds scored in any of these assays.

SMILES	hcDAF-12 act	DAX1 inh-1	DAX1 inh-2	hgDAF12 agonist	ssDAF-12 act	LXRb hcDAF ctr	hcDAF12 conf	hgDAF12 conf	LXRb DAF12 ctr
Cc1ccc(Cl)c(OCC(=O)OCC(=O)c2ccc[nH]2)c1	0	-1	0	1	-1	.	.	.	.
Cc1ccc(C(=O)N/C(=C\c2ccc(-c3ccccc3[N+](=O)[O-])o2)C(=O)NCCCN2CCOCC2)cc1	7.3*	-5	-1	-1	0	0	2	.	.
O=C(Nc1ccc(-c2nc3ccccc3o2)cc1)C1CCCO1 (configuration not stated)	9.7*	3	0	15*	1.1*	2	7.6*	21*	1
O=C(CSc1c[nH]c2ccccc12)NCC1CCCO1 (configuration not stated)	9.6*	-1	1	0	1.5*	0	4	.	.
COC(=O)[C@]12C[C@H](CC(=O)N3CCN(C(=O)c4ccco4)CC3)C(=O)N(Cc3ccc(Cl)cc3Cl)C1=C[C@H](C(C)C)O[C@@H]2C1CC1	-3	-1	.	1	-2	.	.	.	.
N/C(=N\OC(=O)c1cccc2ccccc12)c1cccnc1	12*	1	0	14*	1.6*	0	9.0*	12*	0
Clc1ccccc1-c1nc(-c2cccnc2)no1	8.1*	3	3	9	1.3*	1	8.1*	.	.
COc1ccc(/C=N/Nc2ccc(C(=O)O)cc2)c(OC)c1OC	1	1	2	5	-1	.	.	.	.
CC1CN(C(=S)SCCN2Cc3ccccc3C2=O)CC(C)O1 (configuration not stated)	4	0	1	3	-1	.	.	.	.
COc1ccc(C2Nc3ccccc3C(=O)N2Cc2ccco2)cc1COc1c(C)cc(NC(C)=O)cc1C (configuration not stated)	0	.	.	-3	-1	.	.	.	.
COc1ccc(-n2cc3ccc([N+](=O)[O-])cc3n2)cc1	6.7*	2	2	21*	0	2	7.1*	19*	1
COC(=O)[C@H]1C[C@@]2(N3CCCCC3)c3ccccc3N(S(=O)(=O)c3ccccc3)[C@H]2N1	1	0	.	1	-2	.	.	.	.
O=C(Nc1ccc2c(c1)CCC2)c1cc2ccccc2o1	7.9*	3	2	17*	1.6*	1	5	22*	1
CCOc1cc(CCNC(=O)c2cc(-c3ccccc3)c(N3CCOCC3)s2)ccc1OC	-5	-3	.	-3	-2	.	.	.	.
COc1ccc(CCN2C(=O)c3ccccc3NC2c2cc(Cl)c(O)c(OC)c2)cc1 (configuration not stated)	-2	-1	-1	3	0	.	.	.	.
O=c1c2ccccc2cnn1-c1ccc2ccccc2c1	13*	3	1	18*	1.4*	2	6.6*	17*	1
O=S(=O)(Nc1ccc(-c2nc3cccnc3s2)cc1)c1cccs1	2	2	3	5	1	.	.	.	.
O=C(Nc1nc2ccccc2n1CCN1CCCC1)c1ccc(Cl)cc1	7.3*	1	1	18*	0	1	9.5*	16*	0
Cc1ccccc1/C=N\NC(=O)c1csnn1	3	2	1	14*	-1	.	.	3	0
Fc1cccc(/C=N/Nc2nncc3ccccc23)c1	12*	3	-1	21*	1.5*	2	14*	23*	1
Cc1cc(C)cc(NC(=O)CCn2c(=O)c3cccn3c3ccccc32)c1	-4	-1	0	-1	-2	.	.	.	.
O=C(C[n+]1ccc(C(=O)c2ccccc2)cc1)Nc1ccc(C(F)(F)F)cc1	1	-1	0	3	0	.	.	.	.
Cc1cc(C(=O)Nc2ccc3ccccc3c2)oc1C	7.3*	3	2	19*	1	1	6.9*	19*	1
Cc1ccc(NC(=O)N2CCc3ccccc32)cc1	10*	3.7*	-1	15*	1.1*	2	11*	23*	1
COc1ccc(-c2cn3cccc(C)c3n2)cc1Br	3	2	3	8	0	.	.	.	.
SMILES	hcDAF-12 act	DAX1 inh-1	DAX1 inh-2	hgDAF12 agonist	ssDAF-12 act	LXRb hcDAF ctr	hcDAF12 conf	hgDAF12 conf	LXRb DAF12 ctr
CN1OC[C@@H]2CN[C@H](c3ccc(-n4ccnc4)cc3)C[C@@H]21	-2	-1	.	-2	-1	.	.	.	.
O=C1/C(=C\c2cccs2)Sc2ccc3ccccc3c21	22*	4.0*	5.2*	16*	6.4*	2	19*	31*	1
Cc1cc(N/N=C/c2cccc(Br)c2)nc2ccccc12	3	1	0	6	-1	.	.	.	.
COc1ccc(/C(=N/Nc2ncnc3ccccc23)C(=O)O)cc1	11*	2	1	16*	1.8*	0	7.5*	16*	1
Cc1ccc(S(=O)(=O)/N=C(/NC(=S)Nc2ccccc2)c2ccccc2)cc1	14*	3	4	28*	2.6*	1	5	20*	1
CC(=O)Nc1ccc(NC(=O)COc2ccc(Br)cc2C)cc1	-1	1	2	1	-2	.	.	.	.
CN(/N=C/c1ccncc1)c1cnc2ccccc2n1	6.6*	4.4*	1	19*	1.5*	1	10*	12*	1
CC(=O)Nc1cccc(NC(=S)Nc2cccc(Cl)c2Cl)c1	-1	0	1	-3	-2	.	.	.	.
O=Cc1ccc(-c2nc3ccccc3s2)o1	6.0*	2	-1	14*	0	.	.	11*	0
O=C(/C=C/c1ccco1)Nc1ccc2c(c1)OCCO2	7.5*	4.4*	0	16*	0	1	8.9*	18*	1
C=C(C)C#CCNCc1ccccc1	1	0	.	3	-1	.	.	.	.
Fc1ccc2nc(Nc3nc4cc5c(cc4s3)OCCO5)sc2c1	2	4.2*	1	15*	1.5*	.	.	5	1
COC(=O)CNC(=O)C(Cc1ccccc1)NS(=O)(=O)c1ccc2c(c1)c(=O)n(C)c(=O)n2C (configuration not stated)	0	1	1	-1	-1	.	.	.	.
Cc1ccc(-c2nc3ccc(Cl)cn3c2Cc2cccc(Cl)c2)cc1	6.6*	4.1*	.	14*	0	1	3	8	0
OCCC1CN(Cc2cccn2-c2ncccn2)CCN1CCc1ccccc1 (configuration not stated)	-1	0	0	1	-1	.	.	.	.
COc1ccc(C(C#N)=Cc2cc(OC)c(OC)c(OC)c2)cc1	1	-3	.	-3	-1	.	.	.	.

Source: PubChem BioAssay (The Scripps Research Institute Molecular Screening Center)
